Sampled rows, rich in hits. Any-hit rate of the full collection: about 1.6%.
PERK inhibitor = blocks human PERK kinase. Q9NZJ5. CHO PERK-DD fusion, SEAP luminescence translation reporter. inhibition, % at 5.6 µM. actives 0.17% (n = 220,000). AID 1416;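 active = inhibition above the mean inhibition of all tested compounds plus 3 SD, set separately per screening campaign, cut at about 2.9% in these data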;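 note: PERK kinase domain activated by AP20187 dimerizer at 100 nM; 0% = DMSO with dimerizer and 100% = rapamycin at 8.4 µM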
PABP1 MLLE inh = inhibitors of microRNA-mediated deadenylation, human PABP1 MLLE binding | inhibition, % at 20 µM | P11940 | GST-MLLE / FITC-PAM2 fluorescence polarization | AID 588489 | actives 0.36% (n = 360,000); in the data active = inhibition above about 35%, passing the limit was not always enough;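 note: plate controls were DMSO wells with GST-MLLE for no effect and wells lacking GST-MLLE protein for full effect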
Target sequence (P11940 whole entry, looked up): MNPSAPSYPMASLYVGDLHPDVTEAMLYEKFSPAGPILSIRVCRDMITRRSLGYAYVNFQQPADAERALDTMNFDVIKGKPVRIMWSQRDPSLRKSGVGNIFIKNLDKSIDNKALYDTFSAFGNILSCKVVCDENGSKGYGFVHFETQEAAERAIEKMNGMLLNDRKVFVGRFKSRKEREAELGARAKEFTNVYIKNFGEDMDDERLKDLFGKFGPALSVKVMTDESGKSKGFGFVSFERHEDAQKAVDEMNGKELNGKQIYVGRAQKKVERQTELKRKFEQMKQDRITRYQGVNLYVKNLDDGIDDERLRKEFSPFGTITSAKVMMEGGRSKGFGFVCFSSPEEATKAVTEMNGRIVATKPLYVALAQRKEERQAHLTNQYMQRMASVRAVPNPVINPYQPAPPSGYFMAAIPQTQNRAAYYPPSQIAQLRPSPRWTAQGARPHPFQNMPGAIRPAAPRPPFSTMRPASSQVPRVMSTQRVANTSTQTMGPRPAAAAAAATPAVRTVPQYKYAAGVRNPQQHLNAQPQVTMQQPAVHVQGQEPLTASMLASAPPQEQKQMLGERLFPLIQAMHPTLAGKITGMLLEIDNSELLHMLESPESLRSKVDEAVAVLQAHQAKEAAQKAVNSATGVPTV
PABP polyA inh = blocks human PABP binding to poly(A) RNA. fluorescence polarization. calls only at 35 µM. actives 1% (n = 290,000);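 note: calls also rest on retests at 20 µM and on dose response follow-up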
eIF4H FP inh = inhibitors of RNA binding by human eIF4H | actives 0.94% (n = 290,000) | Q15056 | AID 2012 | inhibition, % at 35 µM | eIF4H fluorescence polarization binding assay;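 note: calls also rest on retests at 20 µM and on dose response follow-up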
eIF4E 4G PPI = blocks eIF4E binding to eIF4G | P63073+Q04637 | TR-FRET eIF4E-eIF4GI(517-606) binding, 2 h | inhibition, % at 21.7 µM | actives 0.37% (n = 220,000);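 active = inhibition above about 30%, limit read from the data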;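 note: 0% = full FRET control wells and 100% = background wells lacking eIF4GI fragment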
Numbers without * were called inactive; i = inactive; ? = inconclusive; nt = not tested or not shown; + = active, no number; ! = not confirmed by another sample. Unless noted, the rule behind the calls is not given here.

SMILES	PERK inhibitor	PABP1 MLLE inh	PABP polyA inh	eIF4H FP inh	eIF4E 4G PPI
CCCCc1c(C)nc(N2CCCC2)[nH]c1=O	2	1	i	65*	-3
Cc1cc(=O)[nH]c(SCC(=O)Nc2ccc(S(N)(=O)=O)cc2)n1	1	21	+	63*	2
COc1ccc(NC(=O)c2sc(=O)n(Cc3ccc4ccccc4c3)c2C)cc1OC	nt	-17	nt	nt	nt
O=C1Nc2ccccc2N(O)N1c1cc(-c2ccc(Cl)cc2)[nH]n1	0	13	i	-6	1
Cc1c(N2C(=O)c3ccc(Br)cc3C2=O)c(=O)n(-c2ccccc2)n1C	2	-5	i	-8	2
O=C(Nc1ccc(F)c(Cl)c1)c1ccc2sc([C@H]3C[C@H](O)[C@@H](CO)O3)nc2c1	nt	0	nt	nt	nt
CNc1nc(-c2ccccc2)cc(C(F)(F)F)c1C#N	0	8	+	96*	0
CS(=O)(=O)c1cccc(C(=O)Nc2nnc(C3=COCCO3)o2)c1	nt	41*	nt	nt	nt
COc1cc([N+](=O)[O-])ccc1NC(=O)Oc1ccc(NC(C)=O)cc1	0	15	i	-14	-2
Cc1cccc(/C=N/NC(=O)Cn2nc(C)cc2C)n1	0	4	+	102*	-1
O=C(O)C1CC(c2ccccc2F)=NO1 (centres undefined)	1	15	i	-2	48*
CCc1cc2c(SCC#N)ncnc2s1	2	5	i	-4	1
CC1=Nc2ccc(C)cc2/C1=C/c1c(N)n2oc(C)cc2nc1=O	-2	-44	+!	?	1
CCc1ccc(NC(=O)c2ccc3c(c2)C(=O)N(Cc2ccco2)C3=O)cc1	0	16	+	57*	-1
CC(=O)Oc1ccc2c(=O)c(Oc3ccccc3)coc2c1OC(C)=O	0	4	+	98*	11
COc1ccccc1NC(=S)NC1CCC(CC2CCC(NC(=S)Nc3ccccc3OC)CC2)CC1 (centres undefined)	1	-22	i	0	-2
C/C(=N\NC(=O)c1ccc(NS(=O)(=O)c2cccs2)cc1)c1ccc(Cl)cc1	2	-4	i	1	2
O=C(c1nc2ccccn2c1CN1CCCC(O)C1)N1CCN(C2CCCCC2)CC1 (centres undefined)	nt	42*	i	22	nt
CCN1C(=NCCc2cccs2)N[C@@H](c2cccs2)C(C(=O)OC)=C1C	nt	-117	+	0	nt
O=C(NCC1CCCCC1)c1cccc(Br)c1	nt	-7	i	2	nt
c1coc(C2=NC(c3ccco3)C(c3ccco3)N2)c1 (centres undefined)	nt	0	nt	nt	nt
CCOC(=O)c1ccccc1N1C(=O)CSC1=S	-1	41*	i	-1	3
O=S(Cc1ccccc1)Cc1ccccc1	nt	-4	nt	nt	nt
COc1ccccc1C(=O)NC(CCSC)C(=O)NC1CCCCCC1 (centres undefined)	0	-13	+	92	-1
Cc1ccc(-n2c(=O)c3cc4c(=O)n(-c5ccc(C)c(C)c5)c(=O)c4c(C(=O)c4ccc(C(=O)O)cc4)c3c2=O)cc1C	0	-1	i	78	64*
SMILES	PERK inhibitor	PABP1 MLLE inh	PABP polyA inh	eIF4H FP inh	eIF4E 4G PPI
O=C(CSc1nnc(CNC(=O)c2ccccc2F)o1)Nc1ccc2c(c1)OCCO2	0	47*	i	0	-9
CC(=O)Nc1ccc(CN(C)c2c(C)nc3ccc(C(=O)NCCCn4ccnc4)cn23)cc1	nt	-13	nt	nt	nt
O=C(Oc1ccc(C(=S)N2CCOCC2)cc1Br)c1cc(Cl)ccc1Cl	1	33	i	-8	-9
Cc1onc(-c2c(F)cccc2Cl)c1C(=O)ONC(=O)c1ccco1	1	17	i	20	1
N#CC1=C(N)Oc2cc(N)ccc2C1c1ccc(F)cc1F (centres undefined)	nt	-28	+	59	nt
CCOc1cc(N2CCOCC2)c(OCC)cc1NS(=O)(=O)c1cc(NC(C)=O)ccc1OC	nt	-12	i	59*	nt
COc1ccc(C2NC3=C(CCC3)C3(C#N)C4(N=C(N)C23C#N)OCCO4)cc1 (centres undefined)	1	-19	+	72*	0
O=C(N/N=C/c1ccc(N2CCOCC2)cc1)c1ccccc1OCCOc1ccccc1	-1	-32	+	104*	-4
CCCNC(=S)NC1CCCC1	1	-20	i	-12	-4
CC(C(=O)NC1CCCCC1)N1C(=O)C2C3C=CC(C3)C2C1=O (centres undefined)	nt	17	i	0	nt
COc1cc(OC)cc(C(=O)N[C@H](C(=O)NC2=NCCS2)C(C)C)c1	nt	6	nt	nt	nt
